Most compounds without a hit are left out; they make up all but 12% or so of the library.
BAZ2B block: BAZ2B (human) inhibition. AlphaScreen BAZ2B-H3K14Ac peptide displacement. Potency, µM (titrated, usually from 114 µM), for the others: at the highest dose activity change, negative = inhibition, hits mostly inhibitors. 360,000 tested, 4.4% active; further: potency means the concentration at half of the fitted maximal effect; on the % scale 0 is the no-effect control and ±100 the full control effect; nearly all actives have a fitted effect of over 60% in size
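Multi-concentration screen (max 110 uM) measuring displacement of acetylated histone H3 peptide from BAZ2B by AlphaScreen, using 50 nM protein, 50 nM peptide and 10 ug/mL streptavidin donor plus Ni-chelate acceptor beads.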
PI5P4Ka inh: PI5P4K alpha (human) kinase inhibition; P48426; AID 652105; PI5P4Kalpha enzyme, ADP-Glo luminescence, 60 min; hits give low values; max response, %; 330,000 tested, 1.2% active; active means max response of -50% or lower; inconclusive means between -30% and -50%; inactive means -30% or higher; further: value at the top dose of about 77 µM; on the % scale 0 is the no-effect control and ±100 the full control effect
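Single end-point luminescence (ADP-Glo) quantified ADP from PI5P4Kalpha turnover; ATP 5 microM final, 1 h at RT, 0.1% CHAPS and 0.28 mM EGTA in HEPES pH 7.4.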
HP1b binding inh: blocks HP1-beta chromodomain binding to methylated histone tails. P83916. AlphaScreen HP1-beta / biotin-H3K9me3 peptide binding. Potency, µM (highest dose often 114 µM), without a hit: at the top dose activity change, negative = inhibition, hits mostly inhibitors. 390,000 tested, 0.56% active; further: potency means the concentration at half of the fitted maximal effect; nearly all actives have a fitted effect of over 70% in size
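AlphaScreen: HP1-beta (50 nM) preformed 30 min with biotin-H3(1-18)K9me3 peptide (50 nM) in PBS pH 7.4, 0.01% Tween-20. Compound added for 30 min at RT, then streptavidin donor/nickel chelate acceptor beads (10 ug/mL) for 30 min.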
G9a block: G9a (human) methyltransferase inhibition; G9a H3K9 monomethylation, AlphaScreen, 2 h; Potency, µM (top dose mostly 102 µM), for inactives: at the highest dose activity, negative = inhibition, most hits filed as inhibitors; 350,000 tested, 8.8% active; Q96KQ7; AID 504332; further: potency means the concentration at half of the fitted maximal effect; on the % scale 0 is the no-effect control and ±100 the full control effect; nearly all actives have a fitted effect of over 75% in size
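Quantitative HTS format: methyltransferase activity on a biotin-tagged H3K9 peptide is measured by AlphaScreen, using a rabbit anti-monomethyl-H3K9 antibody with streptavidin donor and anti-IgG acceptor beads. Final levels are 20 nM enzyme, 500 nM peptide, 20 uM SAM; 2 h RT.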
PLK1 PBD inh: PLK1 (human) polo-box domain binding inhibition; Potency, µM, for inactives: max response, negative = inhibition, usual class: inhibitors; Plk1 PBD binding of FITC phosphopeptide, fluorescence polarization; 360,000 tested, 2.8% active; P53350; further: potency means the concentration at half of the fitted maximal effect; series mostly up to about 57 µM; on the % scale 0 is the no-effect control and ±100 the full control effect; nearly all actives have a fitted effect of over 65% in size
JMJD2A Tudor: inhibitors of human JMJD2A Tudor domain | AlphaScreen JMJD2A-Tudor / H3K4me3 peptide binding | Potency, µM (series often up to 114 µM), inactives show top-dose activity change, negative = inhibition, actives largely listed as inhibitors | 390,000 tested, 4.4% active | AID 504339; further: potency means the concentration at half of the fitted maximal effect; on the % scale 0 is the no-effect control and ±100 the full control effect; nearly all actives have a fitted effect of over 50% in size
The depositor's hits bear a star; ? = inconclusive; . = no result shown; [ ] = remark or other dose. Unless noted, the call rests on the fitted dose curve; in most records, active means well fitted curve in the direction sought with a large enough effect; inconclusive means small, poorly fitted or top-dose-only effect, or another doubt; inactive means no such curve, though single readings can be large; an effect the other way counts as inactive or inconclusive.

SMILES	BAZ2B block	PI5P4Ka inh	HP1b binding inh	G9a block	PLK1 PBD inh	JMJD2A Tudor
CC(=O)C1=C(O)C(=O)N(Cc2cccnc2)C1c1ccc(C(C)C)cc1 (stereo not drawn)	-32%	-6	44%	56µM*	-15%	-11%
COC(=O)c1ccccc1NC(=S)NC(NC(=O)COc1ccccc1)C(Cl)(Cl)Cl (stereo not drawn)	13%	2	-20%	2.2µM*	?	-25%
Cc1ccc(Cn2ccc(=O)c(OCc3ccccc3)c2C)cc1	8%	13	44%	-1%	2%	-4%
COc1ccc(N2CCN(C(CNC(=O)c3ccc(C)cc3)c3ccc4c(c3)OCO4)CC2)cc1 (stereo not drawn)	20µM*	.	-18%[57 µM]	8.9µM*	.	28µM*
NC(C(=O)O)c1nn[nH]n1 (stereo not drawn)	.	.	-15%	.	.	10µM*
COc1ccccc1CNC(=O)COCc1cc(-c2cccs2)on1	3%	.	-6%	-15%[59 µM]	.	-17%
Cc1ccccc1CNCCCSc1nnnn1C	-22%	.	46%	1%[59 µM]	.	-5%
Cc1ccc(CN2C(=O)C(O)(c3c[nH]c4ccccc34)c3cc(Cl)ccc32)cc1 (stereo not drawn)	-39%	.	15%	-35%[59 µM]	.	?
Cn1nccc1C(=O)Nc1ccc(OC(=O)c2ccnn2C)cc1	-6%	.	32%	1.6µM*	-11%	-8%
CC1(C)CNC(=O)c2sc(NC(=O)c3ccccc3)nc2C1	-11%	1	13%	8%	-24%	-16%
O=c1ccc(=O)n(-c2ccccc2)[nH]1	-1%	-8	?	14µM*	-22%	79µM*
CC(=O)N1CCN(c2ccc(NCc3ccc(-c4cccc(Cl)c4)o3)cc2)CC1	.	.	?	.	.	40µM*
Cc1ccc(S(=O)(=O)N2CCN(c3nc(-c4ccnnc4)nc4ccccc34)CC2)cc1	.	.	32%	.	.	32µM*
Cc1cc(C)cc(-n2c(C)cc(/C=N/NC(=O)CSc3ncccn3)c2C)c1	?	2	?	79µM*	-8%	79µM*
O=C(NCCc1nc2ccccc2n1Cc1ccc(F)cc1)c1ccco1	-7%	.	24%	-4%[59 µM]	.	-16%
COc1ccc(C2CC(=O)c3sc(NC(C)=O)nc3C2)cc1 (stereo not drawn)	-5%	-18	-10%	40µM*	?	-21%
Cc1nc(SCc2cccc(Oc3ccccc3)c2)n[nH]1	2%	-2	32%	-3%	3%	-11%
Oc1ccc(N=Nc2c(O)ccc3ccccc23)cc1	6.3µM*	.	?	8.9µM*	-9%	10µM*
CCOC(=O)c1nn(-c2ccc(C)c(C)c2)c(=O)c(C#N)c1C	-38%	-7	29%	45µM*	-4%	-27%
O=C(O)CN1C(=O)/C(=C\c2cccc(OCc3ccc(F)cc3)c2)SC1=S	?	-1	-9%	45µM*	27µM*	?
CCOc1ccc(-n2nc3ccc(NC(=O)c4cccc(F)c4)cc3n2)cc1	-16%	.	46%	4%[59 µM]	.	-6%
COc1cccc(NC(=O)CN(C)C(=O)C23CC4CC(CC(Cl)(C4)C2)C3)c1	4%	2	27%	0%[12.7 µM]	-8%	-12%
Cc1c2n(c3ccccc13)CCN(C)C2	-1%	-1	21%	-11%[2.33 µM]	0%	22µM*
O=S(=O)(O)c1ccc(N=Nc2ccccc2)cc1	-10%	-15	21%	?	-14%	-24%
CC(=O)c1ccc(OCC(=O)OCC(=O)NCc2ccco2)cc1	-1%	7	40%	-17%[12.7 µM]	0%	4%
Cc1cc(Br)ccc1NC(=O)CN1C(=S)NC(C)(C)CC1C (stereo not drawn)	-13%	-11	-18%	32µM*	-10%	2%
